This is part of a sample that, as a whole, favours compounds with a hit. Of some 83,000 tested, about 20% had one in any assay.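 Growth was measured after 48 h exposure to one concentration of compound in 96-well plates. Values under 10 count as active.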 A number with no mark means an inactive call. The source made the active and inactive calls.
tested on: HL-60(TB) leukemia; experiment: NCI-60 one-dose screen, 48 h (100 = growth as untreated, 0 = no growth, -100 = all killed); conditions: 10 µM unless noted

For `COc1cc(/C=C/C(=O)c2cccnc2Nc2ccc(F)cc2)cc(OC)c1OC`, the growth was 5.42% (active).
With `CCc1c2c(nc3ccc(OCc4ccc(B(O)O)cc4)cc13)-c1cc3c(c(=O)n1C2)COC(=O)[C@]3(O)CC` the growth was -40.8% (active).
`CCOC(=O)C(=Cc1ccc(-c2ccccc2)cc1)C(=O)OCC` was tested, and the growth was -10.6% (active).
For `COc1cc(/C=C2\CCC/C(=C\c3cc(CN4CCOCC4)c(O)c(OC)c3)C2=O)cc(CN2CCOCC2)c1O`, the growth was 4.24% (active).
For `COc1ccc([C@H]2c3[nH]c4ccccc4c3C[C@H]3C(=O)N(CCCCCCC(=O)NO)CC(=O)N23)cc1`, the growth was 5.31% (active).
In the case of `CN(C)CCNC(=O)c1cccn2c(=O)c3cc4ccccc4cc3nc12`, the growth is reported as -38.5% (active).

Compared with `NNC(=O)CNc1ccc2ccccc2c1`, `C#CC(OC(=O)N(C)C)(c1ccccc1)c1ccc(F)cc1` (stereo not drawn) is higher in growth: 84.8% for the first, 127% for the second.

First: O=C1/C(=C/c2cccs2)CCC/C1=C\c1cccs1
Second: N[C@@H]1CCCN(c2c(/C=C3\SC(=O)NC3=O)cccc2-c2ccccc2)C1
The growth of the first is higher: 93.8% for the first, 26.5% for the second.

Compared with `Cc1ccc([C@H]2c3[nH]c4ccccc4c3C[C@H]3C(=O)N(CCCCCCC(=O)NO)CC(=O)N23)cc1`, `COc1cc(NC(=O)CSc2nc3ccc(C)cc3c(=O)n2-c2ccccc2)cc(OC)c1OC` is higher in growth: 18.6% for the first, 89.1% for the second.

First: COc1cc2c(cc1OC)C(=O)C(Br)CC2 (stereo not drawn)
Second: COc1cc(/C=C/C(=O)c2cc(-c3ccc(C(F)(F)F)cc3)ccc2O)cc(OC)c1OC
The growth of the first is higher: 27.3% for the first, 13.9% for the second.

Going from `COc1ccc(S(=O)(=O)n2c3ccccc3n3ncc(-c4nnc(C)o4)c23)cc1` to `COc1ccc(C2=C/C(=C\c3ccccc3O)C(=O)N2Cc2ccccc2)cc1`, the growth rises from 12.2% to 40.9%.

Compared with `Cc1cc2nc(CC(=O)c3ccncc3)c(=O)[nH]c2cc1C`, `O=S1(=O)NCCCN1CCNc1nccc(-c2c(-c3cccc(O)c3)nc3sccn23)n1` is lower in growth: 89.8% for the first, 73.3% for the second.

First: OCCS
Second: Nc1c(Br)cc2c(c1Br)Cc1cc([N+](=O)[O-])ccc1-2
The growth of the first is higher: 98.4% for the first, 69.6% for the second.

Compared with `Fc1ccc(Oc2ccc(Nc3ncnc4onc(-c5ccccc5)c34)cc2)cc1`, `O=C1CCCCC1(c1ccccc1)c1ccccc1` is higher in growth: 86.9% for the first, 106% for the second.

With `N#CSc1cc(S(N)(=O)=O)ccc1N` the growth was 81.2%.
